# Screening results deposited in PubChem by several laboratories.
# CYP2C19 inhib: blocks human cytochrome P450 2C19; 96,000 tested, 21% active; AID 778; CYP2C19 Supersomes, luciferin-H EGE luminescence, 30 min; inhibition, % at 5 µM;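 active = CYP2C19 inhibition above a set limit at 5 µM in the primary screen, cut at about 50% in these data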;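 note: plate controls were negative control wells for no effect and 2.5 mM tranylcypromine positive control for full effect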
# Target sequence (P33261 whole entry, looked up): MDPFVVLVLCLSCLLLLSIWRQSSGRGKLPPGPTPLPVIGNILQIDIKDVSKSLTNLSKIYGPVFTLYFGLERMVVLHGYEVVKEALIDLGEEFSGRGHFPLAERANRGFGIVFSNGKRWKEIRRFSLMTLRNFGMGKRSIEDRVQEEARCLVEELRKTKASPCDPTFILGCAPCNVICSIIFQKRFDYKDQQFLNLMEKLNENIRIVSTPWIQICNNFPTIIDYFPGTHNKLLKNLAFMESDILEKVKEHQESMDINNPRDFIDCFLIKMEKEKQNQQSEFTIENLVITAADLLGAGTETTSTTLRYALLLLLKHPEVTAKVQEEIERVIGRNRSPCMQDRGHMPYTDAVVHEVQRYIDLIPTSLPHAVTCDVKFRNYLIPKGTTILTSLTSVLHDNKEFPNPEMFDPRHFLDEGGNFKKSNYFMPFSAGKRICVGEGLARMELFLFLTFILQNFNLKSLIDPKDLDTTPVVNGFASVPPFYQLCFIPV
# CYP2C19 act: increases human CYP2C19 enzyme activity. P33261. recombinant CYP2C19, luciferin-H EGE luminescence; stronger effect = higher value; 0 = fully inhibited enzyme, 1 = untreated enzyme. activation factor at 5 µM. 96,000 tested, under 10 active;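 active = activation factor of at least 2 at 5 µM in the primary screen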;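 note: 0 = wells with 2.5 mM tranylcypromine and 1 = vehicle-only wells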
# CYP2C9 activ: CYP2C9 (human) activation. AID 1024. recombinant CYP2C9, luciferin-H conversion, luminescence; stronger effect = higher value; factor 1 = untreated enzyme, 0 = blocked. 96,000 tested, 1.4% active. P11712. activation factor at 5 µM;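 active = activation factor of 2 or more for CYP2C9 at a 5 µM dose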;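 note: 0 = sulfaphenazole-blocked wells and 1 = vehicle-only wells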
# PostGolgi yeast: growth inhibition of a yeast mutant, post-Golgi transport screen; post-Golgi transport phenotypic cell assay; inhibition, % at 10 µM; 98,000 tested, 0.9% active;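 note: yeast cells grown in 1536-well plates; yeast grown about 18 h at 30C before absorbance read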
# PostGolgi ctrl: inhibits growth of the yeast control strain; efflux-deficient yeast background strain, growth absorbance A615, 16 h; inhibition, % at 10 µM; 98,000 tested, 5% active
# CYP2C9 inhib: inhibitors of human CYP2C9; CYP2C9 Supersomes, luciferin-H conversion, luminescence; inhibition, % at 5 µM; 96,000 tested, 20% active; AID 777;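 active = blocking of liver enzyme CYP2C9 beyond about 50% at 5 µM, limit read from the data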
# Active calls of the source: *; · = no result shown. This is a sample that favours compounds with a hit; in the whole collection about 32% have one here. Cut-off read from the data, not from the text of the source, unless noted: active = inhibition above about 30%; inactive = the rest.
SMILES,CYP2C19 inhib,CYP2C19 act,CYP2C9 activ,PostGolgi yeast,PostGolgi ctrl,CYP2C9 inhib
N#Cc1c(C(F)(F)F)cc(-c2ccccc2)nc1SCC(=O)Nc1sc2c(c1C#N)CCC2,22,0.8,0.3,-8,-1,71*
Cc1ccc(S(=O)(=O)c2c(C)cc(C)nc2Oc2cccc(C(F)(F)F)c2)cc1,59*,0.4,0.5,2,14,46
COC(=O)CSc1cc(C)nc2ccc(OC)cc12,30,0.7,0.9,-4,2,12
Cc1cc(NC(=O)c2ccccc2Cl)c(C(C)C)cc1O,65*,0.3,3.1*,-18,15,-210
Cc1nc2ccccc2c(=O)n1NC(=O)Cc1ccc(Br)cc1,40,0.6,0.2,-2,-1,85*
CCCCCCC/C(C)=N/NC(=O)CC(=O)NCCc1ccccc1,23,0.8,0.4,-3,8,65*
COc1ccc(S(=O)(=O)NCc2ccncc2)cc1OC,100*,0,0.7,-1,11,25
C=CCC(C)(NCc1ccccc1)c1ccccc1 (stereo unspecified),62*,0.4,0.9,-8,9,8
COCc1cc(=O)[nH]c2cc(NC(=O)C3CC3)c(C)cc12,9,0.9,1,-10,5,4
OCCSc1nc(-c2cccnc2)nc2ccccc12,63*,0.4,0.1,2,38*,90*
Cc1ccc(/C=C2\Sc3ccccc3C2=O)s1,94*,0.1,0.3,9,6,75*
Cc1cc(=O)oc2cc(OCC(=O)OCC(=O)NCc3ccc4c(c3)OCO4)ccc12,39,0.6,1.6,0,11,-63
Cc1cc(C)c2nc(N3CCCN(C(=O)c4cnccn4)CC3)c(C#N)cc2c1,36,0.6,0.7,-8,10,32
Cc1ccccc1CN1CCN(CC2CC3C=CC2C3)CC1 (stereo unspecified),61*,0.4,0.9,-5,7,13
C=CCc1cccc2cc(C(=O)NCc3cccnc3)c(=O)oc12,70*,0.3,0.9,-21,2,13
O=C(NC1CCCC1)c1cccc(S(=O)(=O)N2CCCCC2)c1,8,0.9,0.8,-7,23,24
O=C(O)c1cc(N2C(=O)C3CC=CCC3C2=O)ccc1NCc1cccnc1 (stereo unspecified),15,0.8,0.8,-6,1,19
CC(c1nnc(Sc2nnnn2-c2ccccc2)n1-c1ccc(F)cc1)N(C)C (stereo unspecified),10,0.9,0.6,-1,-1,39
O=c1oc2ccccc2n1CCCCCn1c(=O)oc2ccccc21,84*,0.2,1.2,-1,5,-21
CC(C)(C)C(=O)Nc1ccc(Oc2ccc3c(c2)C(=O)N(c2ccc(O)cc2)C3=O)cc1,32,0.7,0.7,-8,-9,33
CCOC(=O)C(=O)Nc1ccccc1C(=O)Nc1ccc(OC)cc1,37,0.6,0.5,-3,7,52*
COc1ccc(S(=O)(=O)Nc2nncs2)cc1,·,·,·,2,0,·
CCOC(=O)c1c(C)[nH]c(C(C)=O)c1C,51*,0.5,0.4,-10,9,56*
CC(=O)N1CSCC1C(=O)N1CCN(c2ccc(N3CCOCC3)nn2)CC1 (stereo unspecified),-15,1.1,1.1,-10,-5,-5
CCOc1cc(S(=O)(=O)NC2CCCC2)ccc1Cl,38,0.6,1.3,-2,7,-31
SMILES,CYP2C19 inhib,CYP2C19 act,CYP2C9 activ,PostGolgi yeast,PostGolgi ctrl,CYP2C9 inhib
O=C(COC(=O)c1cc[n+]([O-])cc1)NCC12CC3CC(CC(C3)C1)C2,-4,1,1.1,-5,-3,-12
O=C(CSc1ccccc1)Nc1ccccc1C(=O)O,1,1,0.7,18,3,33
CC1(C)CC(=O)C2=C(C1)Oc1ncn(Cc3ccco3)c(=N)c1C2c1ccccc1 (stereo unspecified),2,1,0.8,2,34*,17
c1ccc2c(N3CCCC3)nc(-c3ccncc3)nc2c1,84*,0.2,0.5,57*,61*,48
COc1cccc(-c2csc(N3CCN(C(=S)Nc4cccc(Cl)c4)CC3)n2)c1,35,0.6,0.6,-6,2,41
CCOC(=O)C1CCCC(NS(=O)(=O)c2ccc(NC(C)=O)cc2)C1 (stereo unspecified),58*,0.4,0.2,-1,16,77*
O=C1c2ccccc2C(=O)N1CCCCSc1nnc2ccccn12,22,0.8,0.9,-9,7,9
O=c1[nH]c(=O)n(Cc2ccccc2)c2c1C(C(F)(F)F)(C(F)(F)F)N=C(c1ccco1)N2,16,0.8,0.5,15,3,46
CCOC(=O)c1cccc(NC(=O)C2CCCN(S(=O)(=O)c3c(C)nn(C)c3C)C2)c1 (stereo unspecified),83*,0.2,0.1,-4,23,93*
O=c1oc2ccccc2c2nccnc12,-14,1.1,1.2,0,-4,-16
Nc1nnc(SCc2ccccc2Cl)s1,68*,0.3,1.1,-16,9,-7
O=C1/C(=C/Nc2ccc3c(c2)OCO3)CCc2ccccc21,44,0.6,0.5,0,10,48
CCC(=O)Nc1cc(C)c(NC(=O)c2ccccc2OC)cn1,16,0.8,2.6*,-9,6,-157
Cc1nc(=O)c(-c2ccccc2)c(C)n1-c1ccc(O)cc1,54*,0.5,1,-2,-13,-2
O=C(CSc1nc2c(c(=O)n1-c1ccccc1)SCC2)N1CCN(c2ccccc2)CC1,82*,0.2,0.4,-1,17,63*
NC(=O)CN1CCN(C(=O)Nc2ccccc2)CC1,-4,1,1.1,7,4,-7
CC(C)Cc1nnc(NC(=O)c2cc(-c3ccccc3)nc3ccccc23)s1,44,0.6,0.7,8,11,32
CCN1CCN(S(=O)(=O)c2cccc([N+](=O)[O-])c2)CC1,6,0.9,0.7,-5,12,33
O=C(CN(C(=O)Cn1nnc(-c2ccccc2F)n1)c1cccc2c1CCCC2)NCc1ccccc1,23,0.8,0,1,18,96*
Cc1ccc(CNS(=O)(=O)N(C)C)cc1,62*,0.4,0.9,8,2,12
CS(=O)(=O)N(CC(=O)NCc1ccc2c(c1)OCO2)Cc1ccc(Cl)cc1,79*,0.2,0.2,3,2,81*
COC(=O)c1cc2sc(Cl)cc2n1Cc1nc(-c2ccccc2)oc1C,20,0.8,0.5,-11,7,48
C=CCOc1c(CNc2ncn[nH]2)cccc1OC,12,0.9,1,5,-6,5
CCN1CCN(c2nc(SC)nc3sc4c(c23)CC(C)(C)OC4)CC1,43,0.6,0.4,4,1,57*
COc1cccc(N2CCN(Cc3nc4ccccc4c(=O)[nH]3)CC2)c1,21,0.8,0.7,-8,15,34
Cc1ccc(NC(=O)Cc2ccc3c(c2)CCCC3)cc1C,42,0.6,1.3,-1,-1,-30
